Bioassay records: PubChem BioAssay, National Center for Advancing Translational Sciences (NCATS)
Shown are actives, neighbours in structure and some others; about 9.4% of the full set was active somewhere.
HPGD inh = HPGD (human) dehydrogenase inhibition; Potency, µM, for the others: at the top dose activity change, negative = inhibition, actives largely listed as inhibitors; P15428; 150,000 compounds, 4.3% hits; purified HPGD, NADH fluorescence kinetic, PGE2 substrate; AID 894; active = well fitted inhibition curve with a large enough effect, not every such curve was filed as active; inconclusive = small, poorly fitted or top-dose-only effect, or another doubt; inactive = no such curve, though single readings can be large or run the other way; also: potency is read from the fitted curve at half-maximal effect; % is scaled to controls: 0 for no effect and ±100 for the full control effect
Target sequence (P15428 whole entry, looked up): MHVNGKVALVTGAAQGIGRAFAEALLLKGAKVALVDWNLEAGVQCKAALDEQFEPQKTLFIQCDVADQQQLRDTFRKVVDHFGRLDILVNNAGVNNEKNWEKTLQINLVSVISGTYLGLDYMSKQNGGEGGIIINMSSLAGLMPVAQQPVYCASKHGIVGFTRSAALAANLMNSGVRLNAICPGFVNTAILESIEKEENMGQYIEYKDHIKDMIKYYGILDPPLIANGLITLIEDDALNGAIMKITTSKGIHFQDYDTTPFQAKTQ
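20 nM HPGD preincubated 15 min at room temperature with compound in 50 mM Tris-HCl pH 8, 0.01% Tween 20. Started with 1 mM NAD+ and 30 uM prostaglandin E2; NADH fluorescence (360/450 nm) read 5 times over 30-s intervals, last minus first.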
IMPase Li inh = membrane-permeable IMPase blocker, potentiated with lithium. CHO-M1 cells, IP1 TR-FRET (IP-One), carbachol + lithium. Potency, µM (titrated, usually from 59.4 µM), without a hit: top-dose activity, negative = IMPase inhibition, actives largely listed as inhibitors. 210,000 compounds, 0.35% hits;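 also: IP1 builds up when IMPase is blocked and the TR-FRET signal falls; potency is read from the fitted curve at half-maximal effect; plate controls were basal vehicle for no effect and high inhibitor control for full effect; nearly all actives have a fitted effect of over 50% in size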
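Test compounds were applied to CHO-M1 cells previously cultured for 16–30 h at 2000 per well. A small lithium amount accompanied them; after 30 min at 37C, IP1 was quantified by TR-FRET.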
HTT cytoprotect = cytoprotection in Huntington HTT-Q103 PC12 cell model; PC12 HTT-Q103 induced, cytoprotection, ATP luminescence, 40 h; Potency, µM (doses to about 56.4 µM), for the others: cytoprotection (ATP increase), actives largely listed as activators; 230,000 compounds, 0.14% hits; also: potency is read from the fitted curve at half-maximal effect; % of control where 0% means no effect; nearly all actives have a fitted effect of over 45% in size
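Huntington model: PC12 line, ecdysone-inducible HTTQ103 exon1–GFP, tebufenozide 100 nM. Test articles in a dose series. Endpoint luminescence from cellular ATP.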
ALDH1A1 block = inhibitors of human aldehyde dehydrogenase 1A1; P00352; Purified ALDH1A1, NADH fluorescence, propionaldehyde substrate; Potency, µM (doses to about 75.3 µM), for inactives: at the top dose activity, negative = inhibition, usual class: inhibitors; 220,000 compounds, 7.3% hits; active = well fitted inhibition curve with a large enough effect, not every such curve was filed as active; inconclusive = small, poorly fitted or top-dose-only effect, or another doubt; inactive = no such curve, though single readings can be large or run the other way;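 also: potency is read from the fitted curve at half-maximal effect; plate controls were no enzyme wells and a reference inhibitor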
HTT aggregate = reduces HttQ103-GFP aggregates in PC12 cells; PC12 HttQ103-GFP aggregates, Acumen cytometry, 40 h; Potency, µM (doses to about 46.1 µM), for inactives: at the top dose activity change, negative = inhibition, actives largely listed as inhibitors; 220,000 compounds, 1.1% hits; also: potency is read from the fitted curve at half-maximal effect; % is scaled to controls: 0 for no effect and ±100 for the full control effect; nearly all actives have a fitted effect of over 60% in size
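Inducible Q103 Huntingtin exon 1–GFP PC12 line, 1500 cells/well in phenol red free DMEM with 5% equine and 5% calf serum. Tebufenozide 100 nM induced expression; compounds titrated; aggregates quantified by cytometry.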
IMPase cell inh = membrane-permeable compound that blocks inositol monophosphatase; AID 901; P97697; CHO-M1 cells, IP1 accumulation, HTRF TR-FRET ratio; inhibition (IP1 accumulation), % at 46.1 µM; 120,000 tested, under 10 active; active = well fitted curve in the direction sought with a large enough effect in the signal ratio, not every such curve was filed as active; inconclusive = small, poorly fitted or top-dose-only effect, or a change in a side signal; inactive = no such curve, though single readings can be large or run the other way; the % refers to the signal ratio;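 also: cells stimulated with carbachol in lithium chloride buffer; plate controls were DMSO basal wells for no effect and reference inhibitor wells for full effect; higher means more IMPase inhibition seen as more IP1 and lower FRET ratio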
Target sequence (P97697 whole entry, looked up): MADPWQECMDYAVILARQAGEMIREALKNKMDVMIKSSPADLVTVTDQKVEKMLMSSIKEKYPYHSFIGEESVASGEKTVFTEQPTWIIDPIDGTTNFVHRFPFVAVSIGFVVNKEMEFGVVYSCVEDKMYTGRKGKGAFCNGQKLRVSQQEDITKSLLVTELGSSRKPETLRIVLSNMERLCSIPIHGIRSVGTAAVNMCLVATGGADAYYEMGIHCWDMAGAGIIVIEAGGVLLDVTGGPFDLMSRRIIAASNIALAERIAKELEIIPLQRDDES
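CHO-M1, 2000 cells/well, cultured 16–30 h; cpd up to 46 uM; carbachol (50 uM solution, stimulation buffer w/ 50 mM LiCl, pH 7.4), 30 min 37C; IP-One TR-FRET, 10 min RT; Ex 320/Em 665, 620; Hill-fit AC50.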
The depositor's hits bear a star; ? = inconclusive; . = no result shown; [ ] = dose if it differs, or a comment. Unless noted, calls follow the shape of the dose curve; as a rule, active = well fitted curve in the direction sought with a large enough effect; inconclusive = small, poorly fitted or top-dose-only effect, or another doubt; inactive = no such curve, though single readings can be large; an effect the other way counts as inactive or inconclusive.

SMILES	HPGD inh	IMPase Li inh	HTT cytoprotect	ALDH1A1 block	HTT aggregate	IMPase cell inh
CCOC(=O)N/N=C(\C)c1ccc(-n2cnnn2)cc1	.	-5%	-4%	6%	0%	.
COc1ccc(NCc2nnc(SCC(=O)Nc3cc(C)cc(C)c3)o2)cc1	-29%	41%[38.3 µM]	-3%[10 µM]	3.2µM*	19%	-2
Cc1oc(=O)c(NC(=O)c2ccccc2)cc1C(=O)c1ccccc1	-15%	9%[38.3 µM]	?	18µM*	?	7
Cc1ccc2sc(NNC(=O)c3cc(=O)c4ccccc4o3)nc2c1C	.	19%	-5%[10 µM]	13µM*	-13%[9.22 µM]	.
Cc1ccc2cc(CN(Cc3nnnn3C3CCCC3)C3CCCCC3)c(=O)[nH]c2c1C	-8%	4%[38.3 µM]	33%	7.9µM*	-5%	-7
O=S(=O)(Nc1ccc(S(=O)(=O)N2CCOCC2)cc1)c1ccccc1	2%	-6%[38.3 µM]	0%	5%	0%	-4
CC(=O)Nc1cc(C(C)(C)C)c(O)c(C(C)(C)C)c1	-9%	6%[38.3 µM]	-10%	11µM*	1%	13
COc1ccc(/C=N/N=C2\SC(CC(=O)O)C(=O)N2c2ccccc2)c(OC)c1 (stereo not drawn)	-18%	-8%	.	20µM*	-3%	.
CC#CCN1c2ccccc2[C@]23C[C@@H](C(=O)OC)N(S(=O)(=O)c4ccc(C#N)cc4)C2=NC(C(=O)OC)=C(C(=O)OC)[C@H]13	-8%	-8%	-21%[10 µM]	6%[13.5 µM]	.	.
O=C(Nc1nc(-c2ccc3c(c2)OCCO3)cs1)C1CCCC1	.	19%	-70%	?	20%	.
COC(=O)c1ccc(-n2nnnc2SCc2ccccc2OC)cc1	-24%	21%[38.3 µM]	0%	14µM*	27%	8
Cc1cccc(C)c1NC(=O)CC12CCCN1CCC2	.	.	8%	.	1%	.
COc1ccc(-c2ccc(-c3nc4c(c(=O)[nH]c(=O)n4Cc4ccccc4)n3C)o2)c([N+](=O)[O-])c1	28µM*	-5%	-46%[10 µM]	1%	4%	.
CCOC(=O)c1c(/N=C/C2C(=O)CC(C)(C)CC2=O)sc2c1CCCC2	.	23%	-14%	8.9µM*	19%	.
CC(C)(C)c1cc(Br)c(O)c(CN(Cc2cc(C(C)(C)C)cc(Br)c2O)C2CCCCC2)c1	3%	0%	-11%[10 µM]	12%[13.5 µM]	.	.
Cc1c(O)c2c3c(cccc3c1O)C(=O)N(c1ccccc1)C2=O	-7%	-21%	.	-12%	20µM*	.
CN1CCN(c2ncc3nc(-c4cccc(C#N)c4)c(=O)n(CCc4ccccc4)c3n2)CC1	.	12%	-34%	?	.	.
COc1cc([N+](=O)[O-])ccc1NC(=O)Cc1ccccc1	.	2%	-28%	-3%	11%[9.22 µM]	.
Cc1ccc(NC(=O)CN(CCc2ccccc2)S(=O)(=O)c2ccccc2)c(C)c1	.	.	.	.	.	5
CCN(/N=C/c1ccc(Cl)cc1)c1cc(=O)n(C)c(=O)[nH]1	28µM*	5%	15%[10 µM]	?	12%	-10
CC(C)c1ccc(C(=O)N2CCCN(C(=O)c3ccc(C(C)C)cc3)CC2)cc1	-5%	12%	-3%[0.074 µM]	7.9µM*	19%	.
Cc1cccc(CN2CCN(c3nc4nonc4nc3NC3CC3)CC2)c1	.	-3%	-10%[10 µM]	16µM*	14%[9.22 µM]	.
O=C(Cn1nc(-c2ccccc2Cl)ccc1=O)Nc1ccc(Br)cc1	.	13%	-7%[10 µM]	7.9µM*	1%[9.22 µM]	.
C=CCn1c(NCCc2ccccc2)nc2c1c(=O)n(C)c(=O)n2C	-3%	22%[38.3 µM]	11%[10 µM]	11%	11µM*	4
CCOC(=O)NC(=O)CSc1nc(C)cc(C(F)(F)F)c1C#N	-7%	21%[38.3 µM]	31%	-8%	10µM*	12
CC(=O)N1CCC2(CCCN(c3ccccc3)C2)CC1	-10%	13%	-4%	-5%	.	.
